Efflux pump inh – inhibitors of Candida efflux pumps in yeast, primary screen, S. cerevisiae, Nile Red, multiplex | hit rate 0.44% among 330,000 | S. cerevisiae Candida pump triplex | inhibition, % at 10 µM;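 active means plate passing quality check with inhibition over a set limit, or well fluorescence over plate mean plus 4 SD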;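 further: Nile Red retained in pooled yeast measured as flow cytometry median fluorescence; 0% = buffer negative control and 100% = Enniatin B positive control; higher means more Nile Red kept so more efflux inhibition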
NSD2 HMT inh – NSD2 histone methyltransferase inhibitors, primary screen, biochemical, AlphaScreen, single concentration, set 2 | AID 743445, 2014 | hit rate 0.54% among 310,000 | Histone-lysine N-methyltransferase NSD2 (Homo sapiens), O96028 | NSD2 peptide methylation, 120 min | inhibition, % at 12.5 µM; in the data active means inhibition above about 50%
NPR1 activator – GC-A stimulated cGMP production enhancers – HEK293 GC-A cells, cGMP TR-FRET, EC30 ANP, primary screen. Atrial natriuretic peptide receptor 1 (Homo sapiens), P16066. 0% at EC30 ANP, 100% saturating ANP. activation, % at 10 µM. hit rate 0.14% among 370,000. AID 1671463, 2021; in the data active means activation above about 40%
Target sequence (P16066 whole entry, looked up): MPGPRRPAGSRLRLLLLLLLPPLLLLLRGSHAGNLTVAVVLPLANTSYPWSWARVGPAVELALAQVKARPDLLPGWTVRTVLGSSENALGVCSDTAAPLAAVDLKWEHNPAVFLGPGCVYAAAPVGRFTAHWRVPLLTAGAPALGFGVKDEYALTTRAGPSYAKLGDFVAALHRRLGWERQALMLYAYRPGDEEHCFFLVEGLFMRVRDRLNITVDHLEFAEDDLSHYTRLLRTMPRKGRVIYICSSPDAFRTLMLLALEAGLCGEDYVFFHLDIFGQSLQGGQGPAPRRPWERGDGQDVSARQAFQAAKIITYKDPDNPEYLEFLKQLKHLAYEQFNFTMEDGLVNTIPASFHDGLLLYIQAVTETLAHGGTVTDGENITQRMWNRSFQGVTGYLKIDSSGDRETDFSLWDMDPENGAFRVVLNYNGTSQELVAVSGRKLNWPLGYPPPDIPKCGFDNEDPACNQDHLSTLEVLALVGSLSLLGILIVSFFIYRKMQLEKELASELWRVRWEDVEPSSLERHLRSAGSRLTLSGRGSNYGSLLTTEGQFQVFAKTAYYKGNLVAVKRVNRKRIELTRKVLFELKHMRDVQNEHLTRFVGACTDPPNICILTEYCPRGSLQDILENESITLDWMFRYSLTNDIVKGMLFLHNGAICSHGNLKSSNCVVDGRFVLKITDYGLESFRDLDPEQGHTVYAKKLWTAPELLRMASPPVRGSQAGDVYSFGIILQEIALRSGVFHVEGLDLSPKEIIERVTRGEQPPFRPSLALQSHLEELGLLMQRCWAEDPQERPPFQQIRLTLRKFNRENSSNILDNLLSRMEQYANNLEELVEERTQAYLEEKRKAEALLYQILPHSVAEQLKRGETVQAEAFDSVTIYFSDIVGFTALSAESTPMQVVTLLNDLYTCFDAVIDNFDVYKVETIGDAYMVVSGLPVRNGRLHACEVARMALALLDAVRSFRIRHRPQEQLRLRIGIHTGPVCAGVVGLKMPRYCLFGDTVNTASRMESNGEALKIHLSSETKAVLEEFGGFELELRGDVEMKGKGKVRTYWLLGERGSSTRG
V-ATPase pH – regulators of yeast V-ATPase proton pumping, primary screen, pHLuorin cytosolic pH fluorescence | S. cerevisiae | response, % at 10 µM | hit rate 0.37% among 350,000 | AID 504577, 2011; in the data active means response mostly above about 7.3%, no sharp cut-off; inactive means mostly below about 5.4%; further: actives read high
NPR2 activator – human GC-B receptor activators, primary screen, HEK293 GC-B cells, cGMP TR-FRET, EC30 CNP; Atrial natriuretic peptide receptor 2 (Homo sapiens), P20594; 0% at EC30 CNP, 100% saturating CNP; activation, % at 10 µM; hit rate 0.11% among 370,000; AID 1920062, 2024;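 active means activation at 10 µM reaching about 35% in either raw or pattern-adjusted values, limit read from the data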
Rce1 inhib – yeast Rce1p protease inhibitors, primary screen, biochemical, fluorescence, cell-free homogeneous. yeast membranes, quenched prenylated peptide cleavage fluorescence. CAAX prenyl protease 2 (Saccharomyces cerevisiae (strain ATCC 204508 / S288c)), Q03530. hit rate 0.27% among 290,000. calls only;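 active means fall in fluorescence gain of 50% or more versus controls, with final raw signal at or below 3038400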;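 further: plate controls were neutral control wells for no effect and wells lacking membranes for full effect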
Cmpd fluor yeast – counter-screen for efflux pump inhibitors: compound fluorescence; shares compounds with Efflux pump inh; S. cerevisiae AD/pABC3, flow cytometry; fluorescence ratio to DMSO, % at 10 µM; hit rate 4% among 1,700; AID 588517;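 active means fluorescence ratio to DMSO above its plate's cutoff, the plate mean ratio plus 5 SD, cut at about 210% in these data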;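 further: unstained yeast with no Nile Red so the signal is compound autofluorescence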
Mdr1 pump inh – inhibitors of Candida albicans Mdr1 efflux, confirmation, flow cytometry, singleplex, Cherry Pick1 set. shares compounds with Efflux pump inh. S. cerevisiae AD/CaMDR1, Nile Red efflux. inhibition, % at 10 µM. hit rate 1% among 1,700. AID 588518, 2011; in the data active means inhibition above about 26%;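 further: 0% = DMSO vehicle and 100% = reference inhibitor; higher means more Nile Red retained so more efflux inhibition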
CaCdr2 efflux inh – inhibitors of Candida albicans Cdr2 efflux pump, confirmation, S. cerevisiae AD/CaCDR2, flow cytometry, cherry pick 1, singleplex. shares compounds with Efflux pump inh. Nile Red retention. Nile Red retention ratio vs DMSO, % at 10 µM. hit rate 4% among 1,700. AID 588520, 2011; in the data active means Nile Red retention ratio vs DMSO above about 190%;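 further: higher ratio means more blocking of Cdr2 efflux of the dye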
Cdr1 pump inh – inhibitors of Candida albicans Cdr1 efflux pump, confirmation, S. cerevisiae AD/CaCDR1, flow cytometry, cherry pick 1, singleplex. hit rate 1% among 1,700. AID 588522, 2011. shares compounds with Efflux pump inh. inhibition, % at 10 µM. Nile Red efflux;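 active means inhibition above the screen-wide mean plus twice its standard deviation, cut at about 32% in these data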
Numbers without * were called inactive; i = inactive; ? = inconclusive; . = no result shown; + = active, no number. Only some compounds are listed: those with a hit (about 1.6% of all), similar ones and a draw of the others.

SMILES	Efflux pump inh	NSD2 HMT inh	NPR1 activator	V-ATPase pH	NPR2 activator	Rce1 inhib	Cmpd fluor yeast	Mdr1 pump inh	CaCdr2 efflux inh	Cdr1 pump inh
c1csc(-c2nc3c4ccccc4c4ccccc4c3[nH]2)c1	0.4*	.	-50	1	-21	i	105	0	91	0
COc1ccc2[nH]cc(C(=O)CN3CCCC(C)C3)c2c1 (stereo not given)	0	2	-1	-1	-2	i	.	.	.	.
COc1cc(/C=C2\SC(=S)N(NC(=O)c3cccnc3)C2=O)ccc1O	0	.	-1	2	2	i	103	0	107	0
COc1ccc(C(=O)CSc2nnc(-c3cc(C)cc(C)c3)o2)cc1	0	-4	1	-2	5	i	.	.	.	.
Cn1c(SCC(=O)Nc2ccc3nc(SCC(=O)NC4CC4)sc3c2)nnc1-c1ccccc1	1.1*	-3	-4	0	-10	i	100	0	123	0
Cc1ccc(/C=C2\CCC3=C2OC(N)=C(C#N)C3c2ccc(C)cc2)cc1 (stereo not given)	3.6*	.	.	-5	.	i	118	0	125	0
CCOCCCn1c(=N)c(S(=O)(=O)c2ccc(C)cc2)cc2c(=O)n3cc(C)ccc3nc21	1.2*	1	13	6	8	i	105	0	123	0
CC(C)(C)C(=O)OC12CCCN(C1)/C(=C/c1ccc(Cl)cc1)C2 (stereo not given)	.	.	4	.	4	.	.	.	.	.
COc1ccc(C(=O)N(C)[C@H]2C[C@H]3c4[nH]c5cccc(-c6ccccc6)c5c4CCN3C[C@H]2[C@H](C)O)cc1	.	.	11	.	5	.	.	.	.	.
CCN(CC)CCN(C(=O)c1cc2ccccc2cc1OC)c1nc2ccc(OC)cc2s1	0	4	-36	-2	-17	i	.	.	.	.
CCn1ncc(Br)c1C(=O)Nc1ccc(F)cc1F	0	-4	-4	8	2	i	.	.	.	.
O=C(Nc1cc(Cl)ccc1F)C1CCCN(c2nnc(-n3cccc3)s2)C1 (stereo not given)	.	-1	2	.	-1	.	.	.	.	.
COc1ccc(/C=C2\SC(c3ccc(C)cc3)=NC2=O)cc1OC	0.8*	1	11	0	-8	i	109	0	91	0
C[C@H]1[C@@H](OC(=O)Nc2cc(Cl)ccc2Cl)CC[C@@]23CCCN2C(=O)CCC[C@@H]13	.	-2	-9	.	-12	.	.	.	.	.
O=C(c1ccccc1)C1Oc2ccccc2C2CC(c3cccs3)=NN12 (stereo not given)	1.5*	4	-12	-1	-3	i	120	0	117	0
COc1ccccc1OCCNC(=O)CCNC(=O)c1ccccc1OC	0	0	1	-2	0	.	.	.	.	.
CCN1/C(=C/c2ccc3cc(C)ccc3[n+]2CC)Sc2ccc3sccc3c21	3.6*	.	.	-4	.	.	+	3	106	1
O=C(CNC(=O)C1COc2ccccc2O1)N/N=C\c1cccc(O)c1 (stereo not given)	7.6*	-1	1	-3	-6	i	89	0	87	0
Cc1nnn(-c2nonc2N)c1C(=O)N/N=C/c1cccc2ccccc12	0	.	-5	2	-5	+	.	.	.	.
Cc1ccc(-c2nc(C3CCCN(S(=O)(=O)c4cccs4)C3)no2)cc1 (stereo not given)	.	0	-3	.	10	.	.	.	.	.
COc1ccc(S(=O)(=O)Nc2ccc3c(c2)N(C(C)=O)CCC3)cc1	0	3	0	0	2	i	.	.	.	.
COc1ccccc1N1CCN(C2=NS(=O)(=O)c3ccccc32)CC1	0	-3	-5	8	-1	i	.	.	.	.
Cc1[nH]c2ccc(C(=O)NCCN3CCOCC3)cc2c1C	1.4*	1	0	2	-1	i	112	0	125	0
O=C(Nc1ccc(Oc2ccccc2)cc1)C1CCCN1S(=O)(=O)c1cccc2cccnc12 (stereo not given)	.	0	-28	.	11	.	.	.	.	.
N#CC(C(=O)NCc1ccccc1)c1nc2ccccc2nc1N1CCCC1 (stereo not given)	0.9*	-4	5	-9	3	i	102	0	104	0
SMILES	Efflux pump inh	NSD2 HMT inh	NPR1 activator	V-ATPase pH	NPR2 activator	Rce1 inhib	Cmpd fluor yeast	Mdr1 pump inh	CaCdr2 efflux inh	Cdr1 pump inh
CCOC(=O)C(C)CC(C)C(=O)N1CCOCCOCCN(C(=O)C(C)CC(C)C(=O)OCC)CCOCC1 (stereo not given)	0	-1	1	-4	5	i	.	.	.	.
COc1cccc(OC)c1NC(=O)OC1CCC12CCC(c1ccccc1)CC2 (stereo not given)	.	-4	-3	.	-3	.	.	.	.	.
COc1ccc(CNC(=O)/C=C/C(=O)O)cc1OC	5.5*	0	0	-3	3	i	101	0	96	0
CCC(=O)N1CCc2cc(Br)cc(S(=O)(=O)CCC(=O)NCC3CCCO3)c21 (stereo not given)	0	.	10	0	5	.	.	.	.	.
Cc1c(Cc2ccccc2)c(=O)oc2cc(O)ccc12	0	-6	8	2	-2	?	.	.	.	.
COC(=O)c1c(NC(=O)c2ccco2)sc2c1CCN(C(C)=O)C2	1.1*	-4	4	-3	5	i	97	0	106	0
O=C(Cc1ccc(Cl)cc1)c1c[nH]c(C(=O)NCCCn2ccnc2)c1	0.6*	-1	-1	2	-2	i	99	0	85	0
CN1CCN(C(=O)c2ccccc2-c2ccccc2C(=O)O)CC1	6.7*	-5	3	2	0	i	102	0	78	0
C=CCn1c(SCC#N)nc2ccccc2c1=O	0.6*	-1	-4	1	-1	i	93	0	106	0
COc1ccc2nc(C)cc(Sc3nc4ccccc4s3)c2c1	1.0*	.	-19	2	-5	i	89	0	98	0
CCN(CC)c1ccc(/C=C/c2cccc[n+]2C)c(OC)c1	21*	.	-14	3	-14	i	+	12	112	12

Compound activity: PubChem BioAssay, several laboratories
